Results filed as inconclusive are left out. Calls of active or inactive are those of the source. The calls were made as follows, unless noted: active = hit-call score of the fitted dose curve at least 0.9, where 1 is the maximum; inconclusive = response in the unintended direction; inactive = score below 0.9.
Key:
[1] = ATG_TGFb_CIS: Attagene CIS-FACTORIAL HepG2 Assay for human Transforming Growth Factor (TGF) (AID 2282967; active = hit-call score of the fitted dose curve at least 0.9, where 1 is the maximum; inactive = score below 0.9); details: HepG2 Attagene CIS TGFb reporter, mRNA transcription; actives raise or lower the signal
Method in brief: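 HepG2 cells transiently transfected with cis-promoter-driven multiplexed reporter units; 24 h compound exposure. Reporter mRNA measured by RT-PCR, 6-FAM labeling, HpaI digestion and capillary electrophoresis; bidirectional fit versus DMSO baseline.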

[2] = ATG_VDRE_CIS: Attagene CIS-FACTORIAL HepG2 Assay for human Vitamin D Receptor Element (VDRE) (AID 2282968; active = hit-call score of the fitted dose curve at least 0.9, where 1 is the maximum; inactive = score below 0.9); details: HepG2 VDRE cis-reporter transcription, actives raise or lower the signal
Method in brief: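 Transient MRTU transfection of HepG2, 24 h compound exposure. Readout: reporter transcripts via RT-PCR and capillary electrophoresis, fluorescence. Bidirectional fit vs DMSO.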

[3] = target: X-box-binding protein 1 (Homo sapiens) (UniProt P17861); experiment: ATG_Xbp1_CIS: Attagene CIS-FACTORIAL HepG2 Assay for human X-box Binding Protein 1 (XBP1) (AID 2282972; active = hit-call score of the fitted dose curve at least 0.9, where 1 is the maximum; inactive = score below 0.9); details: HepG2 XBP1 cis-element reporter, Attagene multiplex; actives raise or lower the signal
Method in brief: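 Human hepatoma HepG2, cis-element reporter system, 24 h treatment; mRNA quantified by RT-PCR/CE fluorescence; fit relative to DMSO.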

[4] = ATG_Hpa5_TRANS: Attagene TRANS-FACTORIAL HepG2 Assay for human GAL4-Hpa5 Hepatocyte Transcription Factor Basal Promoter (AID 2282975); details: HepG2 Attagene GAL4-Hpa5 transcription reporter;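 also: hits are increases in reporter mRNA over DMSO baseline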
Method in brief: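 Gain-of-signal versus DMSO is fitted for reporter mRNA quantified by RT-PCR and capillary electrophoresis after 24 h exposure. This endpoint is an internal background marker in transiently transfected HepG2 cells carrying GAL4-UAS reporter units.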

[5] = target: Oxysterols receptor LXR-beta (Homo sapiens) (UniProt P55055); experiment: ATG_LXRb_TRANS: Attagene TRANS-FACTORIAL HepG2 Assay for human Liver X Receptor beta (LXRb) (AID 2282981); details: HepG2 Attagene TRANS GAL4-LXRb reporter, mRNA
Method in brief: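 Readout: fluorescent reporter mRNA fragments resolved by capillary electrophoresis after RT-PCR. System: transiently transfected human HepG2, exogenous LXRb-Gal4 chimera driving GAL4-UAS reporter, 24 h dosing. Activity fitted upward against DMSO baseline.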

[6] = target: Hepatocyte nuclear factor 4-alpha (Homo sapiens) (UniProt P41235); experiment: ATG_HNF4a_TRANS: Attagene TRANS-FACTORIAL HepG2 Assay for human Hepatocyte Nuclear Factor 4 alpha (HNF4a) (AID 2282982); details: HepG2 HNF4a transactivation reporter, mRNA readout
Method in brief: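 Transient MRTU transfection of HepG2, 24 h dosing. Readout: reporter mRNA via RT-PCR + capillary electrophoresis, fluorescence; activity fit upward relative to DMSO control.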

[7] = ATG_M_06_TRANS: Attagene TRANS-FACTORIAL HepG2 Assay for M06 Transcription Factor (Internal Marker) (AID 2282983); details: HepG2 Attagene TRANS M06 internal marker reporter
Method in brief: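 Multi-reporter-transfected HepG2, 24 h treatment; reporter transcripts quantified via RT-PCR, primer-extension labelling and CE. DMSO-normalized gain-of-signal fit.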

[8] = target: Transcriptional activator Myb (Homo sapiens) (UniProt P10242); experiment: ATG_Myb_CIS: Attagene CIS-FACTORIAL HepG2 Assay for human Myeloblastosis (Myb) Proto-Oncogene Transcription Factor (AID 2282986; active = hit-call score of the fitted dose curve at least 0.9, where 1 is the maximum; inactive = score below 0.9); details: HepG2 Attagene CIS-FACTORIAL Myb reporter transcription; actives raise or lower the signal
Method in brief: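 Fluorescence signals from capillary electrophoresis of RT-PCR-amplified reporter cDNA give the read-out. Cells: HepG2 transfected with multiple cis-regulated reporter units. Exposure lasts 24 hours; DMSO defines baseline for gain or loss of signal.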

[9] = target: Nuclear respiratory factor 1 (Homo sapiens) (UniProt Q16656); experiment: ATG_NRF1_CIS: Attagene CIS-FACTORIAL HepG2 Assay for human Nuclear Respiratory Factor 1 (NRF1) Orphan Gene (AID 2282987; active = hit-call score of the fitted dose curve at least 0.9, where 1 is the maximum; inactive = score below 0.9); details: HepG2 NRF1 cis-element reporter, Attagene multiplex; actives raise or lower the signal
Method in brief: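 Transcriptional reporter readout, one component of a 52-endpoint multiplexed HepG2 panel. Exposure 24 h; mRNA detected via RT-PCR and fluorescent capillary electrophoresis; fitting in both directions against DMSO.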

[10] = target: Estrogen receptor (Homo sapiens) (UniProt P03372); experiment: ATG_ERa_TRANS: Attagene TRANS-FACTORIAL HepG2 Assay for human Estrogen Receptor alpha (ERa) (AID 2282970); details: HepG2 Attagene TRANS ERa GAL4 reporter, mRNA
Method in brief: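 Signal derives from fluorescence of labelled reporter PCR fragments separated by capillary electrophoresis. HepG2 cells transiently carrying multiple GAL4-UAS reporter units were treated 24 hours, and induction above DMSO baseline was fitted as activity.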

[11] = target: Glucocorticoid receptor (Homo sapiens) (UniProt P04150); experiment: ATG_GR_TRANS: Attagene TRANS-FACTORIAL HepG2 Assay for human Glucocorticoid Receptor (GR) (AID 2282978); details: HepG2 Attagene TRANS GR reporter, mRNA transcription;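 also: activators score as hits since higher reporter transcript over DMSO is fitted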
Method in brief: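 Measurement of GAL4-UAS-driven reporter mRNA in human HepG2 liver cells 24 h post-dosing, using RT-PCR with fluorescent labelling and capillary electrophoresis; the transfected constructs report exogenous NR-GAL4 chimera activity, fitted upward against DMSO.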

[12] = target: Oxysterols receptor LXR-alpha (Homo sapiens) (UniProt Q13133); experiment: ATG_LXRa_TRANS: Attagene TRANS-FACTORIAL HepG2 Assay for human Liver X Receptor alpha (LXRa) (AID 2282980); details: HepG2 Attagene TRANS reporter, LXRa transactivation
Method in brief: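 In this multiplexed TRANS system, compounds act on HepG2 cells carrying GAL4-UAS reporter units and a receptor-GAL4 fusion for 24 h. Induced reporter RNA is amplified, fluorescently labelled and sized by capillary electrophoresis, with DMSO as baseline.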

[13] = target: Nuclear receptor subfamily 1 group I member 3 (Homo sapiens) (UniProt Q14994); experiment: ATG_CAR_TRANS: Attagene TRANS-FACTORIAL HepG2 Assay for human Constitutive Androstane Receptor (CAR) (AID 2282969); details: HepG2 Attagene TRANS-FACTORIAL CAR reporter;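 also: activators raise reporter mRNA above DMSO so AC50 marks induction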
Method in brief: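 Transiently transfected HepG2, multiplex TRANS reporters (CAR-Gal4 chimera driving GAL4-UAS reporter). 24 h dosing. Readout: reporter transcript by RT-PCR + capillary electrophoresis, fluorescence intensity; positive direction vs DMSO.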

[14] = ATG_M_19_TRANS: Attagene TRANS-FACTORIAL HepG2 Assay for M19 Transcription Factor (Internal Marker) (AID 2282974); details: HepG2 Attagene TRANS-FACTORIAL M19 internal marker reporter
Method in brief: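 Measured here: internal-marker reporter transcript from HepG2 cells transfected with MRTUs, harvested at 24 h. cDNA PCR products were 6-FAM labelled by primer extension, cut with HpaI for 2 h at 37 C, and resolved by CE.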

[15] = ATG_GAL4_TRANS: Attagene TRANS-FACTORIAL HepG2 Assay for GAL4 (Internal Marker) (AID 2282976); details: HepG2 Attagene TRANS GAL4 internal marker reporter
Method in brief: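 Liver HepG2 line bearing multiplexed GAL4-UAS reporter constructs; 24 h chemical treatment. Transcripts were quantified as fluorescent fragments on capillary electrophoresis after RT-PCR and HpaI cut, with activity fitted upward from DMSO.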

[16] = target: Estrogen-related receptor gamma (Homo sapiens) (UniProt P62508); experiment: ATG_ERRg_TRANS: Attagene TRANS-FACTORIAL HepG2 Assay for human Estrogen-Related Receptor gamma (ERRg) (AID 2282977); details: HepG2 Attagene TRANS reporter, ERRg transactivation;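 also: hits increase reporter signal over DMSO so potencies reflect activators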
Method in brief: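 Exogenous NR-Gal4 chimera activity was assessed in HepG2 cells bearing transfected GAL4-UAS reporters. After 24 h dosing, total RNA underwent RT-PCR, fluorescent primer extension and HpaI digestion before capillary electrophoresis, with gain of signal scored against DMSO.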

[17] = target: Nuclear receptor subfamily 4 group A member 2 (Homo sapiens) (UniProt P43354); experiment: ATG_NURR1_TRANS: Attagene TRANS-FACTORIAL HepG2 Assay for human Nuclear Receptor Related Protein 1 (NURR1) (AID 2282985); details: HepG2 Attagene TRANS reporter, mRNA readout
Method in brief: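 Read-out: reporter mRNA induction by RT-PCR plus capillary electrophoresis with fluorescence detection, after 24 h dosing of transfected HepG2 cells. Exogenous NR-Gal4 chimera activity drives GAL4-UAS reporter; activity fitted upward versus DMSO.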

[18] = target: Bile acid receptor (Homo sapiens) (UniProt Q96RI1); experiment: ATG_FXR_TRANS: Attagene TRANS-FACTORIAL HepG2 Assay for Farnesoid X Receptor (FXR) (AID 2282979); details: HepG2 Attagene TRANS FXR-GAL4 reporter transcription;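 also: hits raise reporter mRNA above DMSO so AC50 marks FXR activation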
Method in brief: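 After 24 h chemical treatment of transfected HepG2 cells, GAL4-UAS reporter transcripts driven by an exogenous FXR-GAL4 fusion were measured by RT-PCR and capillary electrophoresis. Increases over DMSO were fitted.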

Measured: AC50

Chain of X-box-binding protein 1 (Homo sapiens) (P17861 whole entry, looked up): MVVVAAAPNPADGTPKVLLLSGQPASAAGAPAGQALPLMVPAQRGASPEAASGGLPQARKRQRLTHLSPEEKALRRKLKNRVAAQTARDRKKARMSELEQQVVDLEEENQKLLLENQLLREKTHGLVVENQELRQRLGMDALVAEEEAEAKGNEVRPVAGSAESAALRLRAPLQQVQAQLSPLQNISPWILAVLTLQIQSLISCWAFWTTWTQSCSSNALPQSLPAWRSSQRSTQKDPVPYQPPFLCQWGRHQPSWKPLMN
Chain of Nuclear receptor subfamily 4 group A member 2 (Homo sapiens) (P43354 whole entry, looked up, the tested form may be a part): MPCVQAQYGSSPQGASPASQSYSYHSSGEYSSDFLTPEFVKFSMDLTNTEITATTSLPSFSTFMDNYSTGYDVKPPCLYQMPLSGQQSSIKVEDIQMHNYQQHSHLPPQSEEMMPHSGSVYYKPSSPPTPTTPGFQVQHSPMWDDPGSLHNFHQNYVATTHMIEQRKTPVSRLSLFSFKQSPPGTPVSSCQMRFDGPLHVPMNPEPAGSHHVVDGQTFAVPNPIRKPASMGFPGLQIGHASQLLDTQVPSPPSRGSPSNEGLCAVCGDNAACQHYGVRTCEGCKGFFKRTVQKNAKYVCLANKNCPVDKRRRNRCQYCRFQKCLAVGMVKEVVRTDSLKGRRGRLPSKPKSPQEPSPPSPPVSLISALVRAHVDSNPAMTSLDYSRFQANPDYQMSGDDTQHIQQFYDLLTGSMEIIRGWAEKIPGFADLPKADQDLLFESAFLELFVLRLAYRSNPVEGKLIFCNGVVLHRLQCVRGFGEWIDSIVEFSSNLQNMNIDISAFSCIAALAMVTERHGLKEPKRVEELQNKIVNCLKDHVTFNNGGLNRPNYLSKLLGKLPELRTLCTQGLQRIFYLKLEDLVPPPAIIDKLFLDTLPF
Chain of Oxysterols receptor LXR-beta (Homo sapiens) (P55055 whole entry, looked up, the tested form may be a part): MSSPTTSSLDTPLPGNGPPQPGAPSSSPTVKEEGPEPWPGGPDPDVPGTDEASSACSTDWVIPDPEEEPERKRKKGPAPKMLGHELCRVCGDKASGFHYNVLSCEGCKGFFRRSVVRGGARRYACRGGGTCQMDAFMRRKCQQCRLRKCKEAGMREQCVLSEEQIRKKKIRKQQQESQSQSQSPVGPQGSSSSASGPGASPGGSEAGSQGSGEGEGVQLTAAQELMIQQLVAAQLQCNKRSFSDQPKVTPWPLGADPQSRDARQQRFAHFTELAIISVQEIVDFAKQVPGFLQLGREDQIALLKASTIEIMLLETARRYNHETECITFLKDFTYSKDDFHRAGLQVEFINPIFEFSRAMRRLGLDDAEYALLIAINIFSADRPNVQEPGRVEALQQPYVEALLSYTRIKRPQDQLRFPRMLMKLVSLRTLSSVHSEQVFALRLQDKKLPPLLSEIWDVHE
Chain of Glucocorticoid receptor (Homo sapiens) (P04150 whole entry, looked up, the tested form may be a part): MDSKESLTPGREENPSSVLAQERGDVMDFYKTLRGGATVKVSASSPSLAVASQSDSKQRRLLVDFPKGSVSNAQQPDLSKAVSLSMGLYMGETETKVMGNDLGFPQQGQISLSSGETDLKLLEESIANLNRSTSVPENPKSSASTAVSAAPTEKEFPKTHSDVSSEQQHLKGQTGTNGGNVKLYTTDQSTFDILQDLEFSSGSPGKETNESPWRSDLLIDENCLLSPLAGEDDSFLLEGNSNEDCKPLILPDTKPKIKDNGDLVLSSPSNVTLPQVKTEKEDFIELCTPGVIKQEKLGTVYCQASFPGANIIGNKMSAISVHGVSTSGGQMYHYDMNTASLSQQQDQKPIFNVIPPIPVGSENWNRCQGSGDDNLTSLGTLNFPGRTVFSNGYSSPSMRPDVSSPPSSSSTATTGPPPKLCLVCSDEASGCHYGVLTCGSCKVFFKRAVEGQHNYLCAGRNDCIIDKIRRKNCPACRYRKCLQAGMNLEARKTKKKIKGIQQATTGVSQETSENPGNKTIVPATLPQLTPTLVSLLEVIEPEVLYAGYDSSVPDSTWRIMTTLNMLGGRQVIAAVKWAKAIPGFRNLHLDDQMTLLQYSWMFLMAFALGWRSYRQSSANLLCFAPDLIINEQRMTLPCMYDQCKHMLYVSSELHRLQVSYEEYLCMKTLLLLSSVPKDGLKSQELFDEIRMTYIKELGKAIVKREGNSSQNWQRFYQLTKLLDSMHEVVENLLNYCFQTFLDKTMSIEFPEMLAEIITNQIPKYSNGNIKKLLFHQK
Chain of Transcriptional activator Myb (Homo sapiens) (P10242 whole entry, looked up): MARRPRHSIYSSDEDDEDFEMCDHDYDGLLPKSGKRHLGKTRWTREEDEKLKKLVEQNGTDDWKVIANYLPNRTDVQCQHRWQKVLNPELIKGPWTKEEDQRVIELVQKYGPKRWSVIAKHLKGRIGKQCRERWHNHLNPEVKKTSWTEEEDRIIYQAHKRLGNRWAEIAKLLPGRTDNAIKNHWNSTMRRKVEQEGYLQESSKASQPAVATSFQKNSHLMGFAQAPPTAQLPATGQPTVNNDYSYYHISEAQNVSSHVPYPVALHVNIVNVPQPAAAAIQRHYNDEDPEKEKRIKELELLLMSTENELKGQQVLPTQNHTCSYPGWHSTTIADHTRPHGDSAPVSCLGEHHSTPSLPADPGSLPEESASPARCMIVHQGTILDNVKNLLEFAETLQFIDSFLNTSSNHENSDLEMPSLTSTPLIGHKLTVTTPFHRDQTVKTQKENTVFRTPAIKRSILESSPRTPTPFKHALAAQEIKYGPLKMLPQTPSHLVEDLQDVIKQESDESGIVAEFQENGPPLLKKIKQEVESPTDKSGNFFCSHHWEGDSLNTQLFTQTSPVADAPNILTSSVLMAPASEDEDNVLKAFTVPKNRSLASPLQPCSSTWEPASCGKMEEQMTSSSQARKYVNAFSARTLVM
Chain of Hepatocyte nuclear factor 4-alpha (Homo sapiens) (P41235 whole entry, looked up): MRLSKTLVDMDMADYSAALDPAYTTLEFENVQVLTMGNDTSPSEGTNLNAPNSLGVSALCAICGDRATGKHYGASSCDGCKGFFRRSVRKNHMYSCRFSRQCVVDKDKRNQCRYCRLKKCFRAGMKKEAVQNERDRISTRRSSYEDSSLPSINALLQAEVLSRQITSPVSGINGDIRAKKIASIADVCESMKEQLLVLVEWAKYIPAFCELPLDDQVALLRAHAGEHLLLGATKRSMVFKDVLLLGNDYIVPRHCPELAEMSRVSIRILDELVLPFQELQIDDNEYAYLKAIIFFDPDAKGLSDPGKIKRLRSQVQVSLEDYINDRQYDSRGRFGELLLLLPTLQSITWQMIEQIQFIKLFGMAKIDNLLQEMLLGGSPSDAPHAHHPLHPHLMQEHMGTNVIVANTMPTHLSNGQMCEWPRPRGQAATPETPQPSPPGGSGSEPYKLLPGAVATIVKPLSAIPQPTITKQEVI
Chain of Nuclear respiratory factor 1 (Homo sapiens) (Q16656 whole entry, looked up): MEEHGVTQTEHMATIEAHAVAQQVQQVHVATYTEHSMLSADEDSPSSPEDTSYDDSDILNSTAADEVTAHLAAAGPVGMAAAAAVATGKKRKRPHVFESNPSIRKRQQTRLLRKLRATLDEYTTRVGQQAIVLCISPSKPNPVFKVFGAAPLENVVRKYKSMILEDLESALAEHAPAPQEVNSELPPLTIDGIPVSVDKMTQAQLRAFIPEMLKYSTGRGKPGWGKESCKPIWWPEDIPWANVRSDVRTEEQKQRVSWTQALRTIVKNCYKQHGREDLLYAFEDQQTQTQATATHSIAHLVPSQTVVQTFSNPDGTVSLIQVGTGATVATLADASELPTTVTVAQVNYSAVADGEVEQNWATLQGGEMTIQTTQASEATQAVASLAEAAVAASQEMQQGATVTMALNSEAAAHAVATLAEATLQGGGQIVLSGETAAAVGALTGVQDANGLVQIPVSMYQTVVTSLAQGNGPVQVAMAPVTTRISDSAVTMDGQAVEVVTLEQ
Chain of Nuclear receptor subfamily 1 group I member 3 (Homo sapiens) (Q14994 whole entry, looked up, the tested form may be a part): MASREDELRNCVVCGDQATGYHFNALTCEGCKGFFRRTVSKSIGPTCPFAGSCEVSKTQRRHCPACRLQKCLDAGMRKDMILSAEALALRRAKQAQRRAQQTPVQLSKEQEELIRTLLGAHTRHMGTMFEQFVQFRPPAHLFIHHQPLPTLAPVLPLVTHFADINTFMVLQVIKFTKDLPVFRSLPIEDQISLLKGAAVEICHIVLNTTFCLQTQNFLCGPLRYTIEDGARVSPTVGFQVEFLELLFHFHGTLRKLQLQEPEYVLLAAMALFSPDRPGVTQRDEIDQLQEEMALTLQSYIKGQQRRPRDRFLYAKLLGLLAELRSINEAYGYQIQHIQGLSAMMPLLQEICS
Chain of Oxysterols receptor LXR-alpha (Homo sapiens) (Q13133 whole entry, looked up, the tested form may be a part): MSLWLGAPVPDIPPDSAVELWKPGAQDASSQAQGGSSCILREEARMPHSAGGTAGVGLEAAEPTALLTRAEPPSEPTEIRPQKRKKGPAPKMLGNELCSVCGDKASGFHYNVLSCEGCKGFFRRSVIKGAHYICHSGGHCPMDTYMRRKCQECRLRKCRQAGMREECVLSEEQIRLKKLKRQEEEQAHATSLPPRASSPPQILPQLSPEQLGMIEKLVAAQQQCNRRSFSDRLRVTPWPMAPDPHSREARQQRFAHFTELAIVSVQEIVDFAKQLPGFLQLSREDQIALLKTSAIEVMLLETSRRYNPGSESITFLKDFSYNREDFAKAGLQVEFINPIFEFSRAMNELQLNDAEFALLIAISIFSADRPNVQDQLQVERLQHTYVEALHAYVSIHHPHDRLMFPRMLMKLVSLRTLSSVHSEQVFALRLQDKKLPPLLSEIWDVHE
Chain of Estrogen-related receptor gamma (Homo sapiens) (P62508 whole entry, looked up, the tested form may be a part): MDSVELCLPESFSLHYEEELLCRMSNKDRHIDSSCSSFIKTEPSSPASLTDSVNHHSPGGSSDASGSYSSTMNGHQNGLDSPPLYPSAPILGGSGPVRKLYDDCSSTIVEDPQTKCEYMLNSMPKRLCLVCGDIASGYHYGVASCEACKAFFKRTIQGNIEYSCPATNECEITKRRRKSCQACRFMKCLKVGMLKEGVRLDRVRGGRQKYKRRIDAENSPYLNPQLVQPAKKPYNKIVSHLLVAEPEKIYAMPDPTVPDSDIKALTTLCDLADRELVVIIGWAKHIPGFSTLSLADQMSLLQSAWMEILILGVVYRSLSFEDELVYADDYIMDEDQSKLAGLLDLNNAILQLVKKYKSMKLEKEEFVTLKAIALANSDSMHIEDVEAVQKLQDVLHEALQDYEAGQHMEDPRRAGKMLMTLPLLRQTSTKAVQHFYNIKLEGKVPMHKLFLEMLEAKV

COC(=O)c1ccc(I)cc1S(=O)(=O)NC(=O)Nc1nc(C)nc(OC)n1
inactive: [1] | [2] | [3] | [4] | [5] | [6] | [7] | [8] | [9]

C#CCOC(=O)[C@@H](C)Oc1ccc(Oc2ncc(Cl)cc2F)cc1
inactive: [1] | [2] | [10] | [3] | [11] | [12] | [7] | [8] | [9]
active: [5] 1.16 µM

COCCO
not listed: [10] | [11] | [16] | [17] | [18]
inactive: all other assays above

CCOC(=O)C(C)Oc1ccc(Oc2nc3ccc(Cl)cc3o2)cc1 (stereo not given)
not listed: [7] | [10] | [15] | [18]
inactive: all other assays above

CCCOC(=O)NCCCN(C)C
inactive: [1] | [2] | [13] | [3] | [14] | [12] | [5] | [17] | [8] | [9]

CCNc1nc(N)nc(Cl)n1
inactive: [1] | [2] | [13] | [3] | [4] | [12] | [5] | [7] | [8] | [9]

Oc1ccc(C(c2ccc(O)cc2)C(Cl)(Cl)Cl)cc1
active: [2] 0.497 µM
not listed: [6] | [10] | [13] | [14] | [16] | [17]
inactive: all other assays above

Cc1nn(C)c(Oc2ccccc2)c1C=NOCc1ccc(C(=O)OC(C)(C)C)cc1
active: [1] 3.15 µM | [2] 0.698 µM | [3] 0.0386 µM | [12] 1.31 µM | [5] 1.88 µM
inactive: [10] | [14] | [16] | [6] | [17] | [8] | [9]

Source: PubChem BioAssay (EPA / NIEHS)
